PubChem BioAssay AID1508600 (Functional Genomics Laboratory (NCATS/FGL), 2020)
Among all 53,000 sequences or so, about 3,700 (7%) were called active. The entries come from a sample that favours actives as a whole. Values without a mark were called inactive.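 The calls were made as follows: active = gene knockdowns whose robust z-score for IL-1 alpha signal is at least 2 or at most -2, so actives lie on both sides; inactive = the rest.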

Test: Components of the Cytosolic LPS Sensing Pathway: Gene Identification via Genome-wide siRNA Screen;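 also: robust z of the log signal after scaling to non-targeting control siRNA wells of the plate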
Conditions: RAW264.7 macrophages, IL-1a HTRF, actives lie on both sides, screened at 100 nM (by protocol), cells primed 5 h with Pam3CSK4 first
Summary of the method: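 RAW264.7 mouse macrophages reverse-transfected with single siRNAs (100 nM final) for 48h, primed with Pam3CSK4 for 5 hours, then transfected with LipidA for 24 hour. Supernatant IL-1a read by HTRF; values normalized to negative-control median, log-transformed robust z-scores.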

Sequence | z-score
GGCACAAAAGAAGAUCCUGTT against Tnfaip8 | -1.53
CCUUGUAGUAAUAGGGAUGTT against Olfr116 | 0.681
GCUUAUUGAACUAUUGUUGTT against Trpc4 | 3.72 (active)
GGCUGCCUAUCCCUAAACUTT against Cpt2 | -0.625
GCCCAGAAUGCUCACUAAATT against Sln | 0.491
GGAUAAUACAUCCCAAAACTT against Prkar2b | -0.607
GGAAUUGGGUAGUACAAAATT against Irak1 | 0.282
GGAAAGUAACUAAAGGCAATT against Arl8b | 0.274
GGAAAAUUCCAGAAACCAUTT against Mettl8 | 0.608
GGAACACCACCUUAGAGAUTT against Hnrnpa2b1 | 1.52
GGCAGAGCCAGAAAAAUUGTT against Slc30a1 | 0.306
GGAAAAUGUCCCACUUUUATT against Olfr70 | -0.926
CCACCUUAACUGUUGCUUUTT against Mmp2 | 0.691
GGAAUAUUCAGAAUCCCUCTT against Tnfaip8l3 | -0.762
GGCCACUUGAGAACAUUCGTT against Nop10 | 0.331
CCAUUUAUAUCAGGCAUCATT against Lrit1 | -0.647
GGGCAAAAGUACUUUGACUTT against Ensa | 2.2 (active)
GGCCUUUUCUUCUUUUUGUTT against Mill1 | 0.653
CCAGGAAUCAGUCUAUACUTT against Lrrc15 | 1.45
CCGCAUGGAGCAUCUAAUATT against Tuft1 | 0.04
GCUCCUUUAGUCCUCACCATT against Mrpl10 | -2.15 (active)
GGAAAAAGCUCAAAGGCGATT against Gap43 | -0.216
GCCUAACCAACAAUUCUACTT against Oas1b | 1.61
GGAGCACUUUGUAUGGAACTT against Ube2q2 | 2.97 (active)
GCUCUGUUACUAUUUGAAUTT against Cts6 | 0.137
GGCAGGAAUCUAUAUUAAUTT against Slc17a3 | 0.48
GGAACUGAUCUGGAAGAAUTT against Sord | -0.392

Sequence | z-score
GCCCGAUAUUAUAACGGUGTT against Eomes | 2.97 (active)
GGAGAGCUGCAUGAUUUCATT against Efcab2 | 3.67 (active)
GCUGAAAGAAUUCGUGGACTT against Phf2 | 1.69
GCAAGAGCUGAGUACUCUGTT against Ahsp | -0.522
GGAAUUCAUUGCUAUUAUGTT against Cetn3 | 2.12 (active)
GCUGGCUUUGAUUUAUGGATT against Prkar1a | 5.06 (active)
GGCAACUGCCUUUACCAUATT against Tceanc2 | 1.67
GGAUGCUCUCUUAAAUGGATT against Gbp6 | 0.327
GGCAGCCCUCAAGUUAAUCTT against Zfp612 | -0.552
GGCUCUGAAAAUUGAACACTT against Cep83 | 0.0736
GGUGACUCCAAGAAUGUGGTT against Wfdc1 | -0.703
GGAGGACCUUCAGAAACUCTT against Gdap2 | 1.14
GCAACACAAACACUGGCUATT against D930020B18Rik | -1.57
GCCUCAUCGUAUAUAAAAUTT against Atp5mpl | -1.64
GGUCGAUUUGUCCUUGUGCTT against Rassf7 | -2.04 (active)
CCCGAGAACAUCUUGUACGTT against Rps6ka4 | 2.69 (active)
GGGAAUAAUCUACAAGCCATT against Ccdc121 | 1.92
CCUUCCUGUCCAUGUACCUTT against Olfr412 | 0.879
GGCAACAGCAUCCUACUCUTT against Olfr652 | -2.12 (active)
GGUGACAUGGAUGUAGCAATT against Fcsk | 1.18
GGUGACUUGGAAGAGCCCATT against Il1rapl2 | -0.637
GGUGAAGAAGGAGACAAAGTT against Tmem43 | 0.347
CCAUACAUCAGUACUUACCTT against Olfr553 | 0.477
GGAUGAAGAACUGACUCCGTT against Mboat2 | -0.108
GGCAUCAAAAAGCAGACAATT against Erich2 | -1.98
GGCCUACCUAUAGAAAUGATT against Pgap1 | 0.208
GGCAGUCUUAUAAUUCAUCTT against Zfp944 | -1.08
